Experimental data published in PubChem BioAssay (NCI).
This is part of a sample that, as a whole, favours compounds with a hit. Of some 83,000 tested, about 20% had one in any assay.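 Treatment: one concentration, 48 hours, 96-well format. Scoring: percent growth, with anything below 10 considered active.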 The source made the active and inactive calls.

Columns and labels:
Assay in all cases: NCI-60 one-dose screen, 48 h (100 = growth as untreated, 0 = no growth, -100 = all killed)
Settings in all cases: 10 µM unless noted
HCT-15 colon = test system: HCT-15 colon
HT29 colon = test system: HT29 colon
SNB-75 CNS = test system: SNB-75 CNS
SNB-19 CNS = test system: SNB-19 CNS
U251 CNS = test system: U251 CNS
PC-3 prostate = test system: PC-3 prostate
SK-MEL-5 melanoma = test system: SK-MEL-5 melanoma
UACC-62 melanoma = test system: UACC-62 melanoma
LOX IMVI melanoma = test system: LOX IMVI melanoma
SK-MEL-28 melanoma = test system: SK-MEL-28 melanoma
SK-MEL-2 melanoma = test system: SK-MEL-2 melanoma
EKVX NSCLC = test system: EKVX NSCLC
SN12C renal = test system: SN12C renal
UO-31 renal = test system: UO-31 renal
TK-10 renal = test system: TK-10 renal
ACHN renal = test system: ACHN renal
CAKI-1 renal = test system: CAKI-1 renal
A498 renal = test system: A498 renal
MOLT-4 leukemia = test system: MOLT-4 leukemia
CCRF-CEM leukemia = test system: CCRF-CEM leukemia

Measured: growth

C=CCc1c2c(c(OC)c3ccoc13)C(=O)/C(=C/c1ccccc1OC)O2
inactive: HCT-15 colon 45.2% | HT29 colon 44.6% | SNB-75 CNS 35.8% | SNB-19 CNS 73% | U251 CNS 46.2% | PC-3 prostate 55.2% | SK-MEL-5 melanoma 98% | UACC-62 melanoma 46.4% | LOX IMVI melanoma 38.3% | SK-MEL-28 melanoma 81.1% | SK-MEL-2 melanoma 58.4% | EKVX NSCLC 60.6% | SN12C renal 62.1% | UO-31 renal 65.7% | TK-10 renal 52.9% | ACHN renal 59.3% | CAKI-1 renal 38.4% | A498 renal 46.2% | MOLT-4 leukemia 45.8%

CN(C)c1ccc(Nc2cc(-c3cccc(OC(F)(F)F)c3)nc3ccc(N4CCCC4)cc23)cc1
inactive: SNB-75 CNS 55% | SNB-19 CNS 66% | PC-3 prostate 18% | SK-MEL-5 melanoma 96.3% | UACC-62 melanoma 90.1% | SK-MEL-2 melanoma 106% | EKVX NSCLC 89.3% | SN12C renal 40.3% | UO-31 renal 74% | TK-10 renal 95.4% | ACHN renal 97.6% | CAKI-1 renal 89.6% | A498 renal 98.3%
active: HCT-15 colon -45.5% | HT29 colon -12.8% | U251 CNS -59.2% | LOX IMVI melanoma -73.7% | SK-MEL-28 melanoma -85.3% | MOLT-4 leukemia 2.94%

O=C1N(Cc2ccccc2Cl)c2ccccc2C12NN=C(c1cccc(Cl)c1)S2 (configuration not stated)
inactive: HT29 colon 94.4% | SNB-75 CNS 16.7% | SNB-19 CNS 20.9% | SK-MEL-5 melanoma 14.5%
active: HCT-15 colon 0.214% | U251 CNS -30% | PC-3 prostate -64.3% | UACC-62 melanoma -44.3% | LOX IMVI melanoma -19.4% | SK-MEL-28 melanoma 7.1% | SK-MEL-2 melanoma -23.1% | EKVX NSCLC -31% | SN12C renal -19.8% | UO-31 renal -58.3% | ACHN renal -47.1% | CAKI-1 renal -30.7% | A498 renal -85.9% | CCRF-CEM leukemia 1.03% | MOLT-4 leukemia -18%

Cc1cc2c(O)c(-c3cc(Cl)ccc3Cl)c3sc(=O)oc3c2cc1C
inactive: HCT-15 colon 74.5% | HT29 colon 103% | SNB-75 CNS 61.2% | SNB-19 CNS 77.6% | U251 CNS 45.4% | PC-3 prostate 29.2% | SK-MEL-5 melanoma 42.5% | UACC-62 melanoma 52.2% | LOX IMVI melanoma 78.4% | SK-MEL-28 melanoma 81% | SK-MEL-2 melanoma 74% | EKVX NSCLC 94.6% | SN12C renal 66.9% | UO-31 renal 85.3% | TK-10 renal 113% | ACHN renal 79.8% | CAKI-1 renal 53.9% | A498 renal 30.1% | MOLT-4 leukemia 40.6%

COc1ccc2c3c([nH]c2c1)C(=O)c1nc(C)ccc1C3=O
active: SNB-75 CNS -4.19% | SK-MEL-5 melanoma -95.1% | UACC-62 melanoma -29.3% | MOLT-4 leukemia 7.34%
inactive: HCT-15 colon 22.3% | HT29 colon 74.9% | SNB-19 CNS 46.1% | U251 CNS 45.6% | PC-3 prostate 45.7% | LOX IMVI melanoma 19.1% | SK-MEL-28 melanoma 83.7% | SK-MEL-2 melanoma 66.7% | EKVX NSCLC 53.6% | SN12C renal 38.4% | UO-31 renal 39.6% | ACHN renal 35% | CAKI-1 renal 51.8% | A498 renal 67.6% | CCRF-CEM leukemia 53.2%

CCC(=C(c1ccc(OCCN2CCCC2)cc1)c1ccc(OCCN2CCCC2)cc1)c1ccc(Cl)cc1
inactive: EKVX NSCLC 92.7% | A498 renal 46.8%
active: HCT-15 colon -70.5% | HT29 colon -49.9% | SNB-75 CNS -58.2% | SNB-19 CNS -19% | U251 CNS -77.4% | PC-3 prostate -7.15% | SK-MEL-5 melanoma -83.4% | UACC-62 melanoma -46.9% | LOX IMVI melanoma -90.3% | SK-MEL-28 melanoma -81.7% | SK-MEL-2 melanoma -28.2% | SN12C renal -62.9% | UO-31 renal -73.4% | TK-10 renal -12.5% | ACHN renal -84.6% | CAKI-1 renal -58.7% | MOLT-4 leukemia -27.2%

O=C1/C(=C/c2ccc(F)cc2)COc2ccc(O)c(O)c21
active: HCT-15 colon -27.7% | U251 CNS 1.66% | PC-3 prostate -0.716% | UACC-62 melanoma 7.26% | LOX IMVI melanoma -85.2% | SN12C renal -49.9% | UO-31 renal -96.9% | ACHN renal -67.1% | CAKI-1 renal 9.04% | CCRF-CEM leukemia 3.39% | MOLT-4 leukemia 4.21%
inactive: HT29 colon 13.5% | SNB-75 CNS 26.9% | SNB-19 CNS 33.4% | SK-MEL-5 melanoma 56.3% | SK-MEL-28 melanoma 44.1% | SK-MEL-2 melanoma 74.8% | EKVX NSCLC 51.4% | A498 renal 105%

C=C(C)[C@@H]1CC[C@]2(C(=O)N3CCN(C)CC3)CC[C@]3(C)[C@H](CC[C@@H]4[C@@]5(C)CC(=C/c6ccncc6)/C(=N/O)C(C)(C)[C@@H]5CC[C@]43C)[C@@H]12
inactive: HCT-15 colon 65.5% | HT29 colon 41.1% | SNB-75 CNS 66.1% | SNB-19 CNS 79.7% | U251 CNS 70.2% | PC-3 prostate 44.8% | SK-MEL-5 melanoma 59.9% | UACC-62 melanoma 78.5% | LOX IMVI melanoma 86% | SK-MEL-28 melanoma 96.4% | SK-MEL-2 melanoma 83.8% | EKVX NSCLC 84.6% | SN12C renal 74.7% | UO-31 renal 45.5% | TK-10 renal 85.2% | ACHN renal 75.9% | CAKI-1 renal 63.8% | A498 renal 96.8% | MOLT-4 leukemia 33.9%

O=C(/C=C(/C=C/c1cccc2[nH]ccc12)OB(F)F)/C=C/c1cccc2[nH]ccc12
active: HCT-15 colon -58.4% | HT29 colon -52.8% | SNB-75 CNS -40.4% | SNB-19 CNS -7.8% | U251 CNS -87% | PC-3 prostate -42.5% | SK-MEL-5 melanoma -78.3% | UACC-62 melanoma -51.8% | LOX IMVI melanoma -81.1% | SK-MEL-28 melanoma -14.3% | SK-MEL-2 melanoma -57.9% | EKVX NSCLC -30.9% | SN12C renal -1.2% | UO-31 renal -77.6% | ACHN renal -70.3% | CAKI-1 renal -73.6% | A498 renal -35.2% | CCRF-CEM leukemia -32.1% | MOLT-4 leukemia -11.9%

Cc1nc2ncnc(Cl)c2[nH]1
inactive: HCT-15 colon 100% | HT29 colon 80.9% | SNB-75 CNS 89.1% | SNB-19 CNS 99.7% | U251 CNS 91.3% | PC-3 prostate 90.5% | SK-MEL-5 melanoma 104% | UACC-62 melanoma 100% | LOX IMVI melanoma 97.5% | SK-MEL-28 melanoma 115% | SK-MEL-2 melanoma 104% | EKVX NSCLC 103% | SN12C renal 99.7% | UO-31 renal 88.3% | TK-10 renal 94.4% | ACHN renal 109% | CAKI-1 renal 94.7% | A498 renal 97.3% | MOLT-4 leukemia 94.7%

CCN1CCN(Cc2cn(CC(=O)Nc3ccc4c(ccn4Cc4ccccc4)c3)nn2)CC1
inactive: HCT-15 colon 109% | HT29 colon 102% | SNB-75 CNS 86.8% | SNB-19 CNS 98.4% | U251 CNS 96.6% | PC-3 prostate 96.4% | SK-MEL-5 melanoma 99.9% | UACC-62 melanoma 95% | LOX IMVI melanoma 103% | SK-MEL-28 melanoma 105% | SK-MEL-2 melanoma 106% | EKVX NSCLC 106% | SN12C renal 104% | UO-31 renal 81.3% | ACHN renal 102% | CAKI-1 renal 86.7% | A498 renal 108% | MOLT-4 leukemia 101%
active: CCRF-CEM leukemia 7.79%

CN1CCN(C(=O)c2ccc(NC(=O)Nc3ccc(-c4nc(N5CCOCC5)c5cccn5n4)cc3)cc2)CC1
inactive: HCT-15 colon 13.2% | CAKI-1 renal 15.3%
active: HT29 colon 5.74% | SNB-75 CNS -37.7% | SNB-19 CNS 3.27% | U251 CNS 3.91% | PC-3 prostate 5.5% | SK-MEL-5 melanoma -61.6% | UACC-62 melanoma -41.3% | LOX IMVI melanoma -3.2% | SK-MEL-28 melanoma -18.4% | SK-MEL-2 melanoma -8.25% | EKVX NSCLC -22.8% | SN12C renal 5.33% | UO-31 renal -14.6% | TK-10 renal -23.5% | ACHN renal -6.03% | A498 renal -51.5% | MOLT-4 leukemia 0.147%

O=C(c1ccc(-c2ccccc2)cc1)c1ccc([N+](=O)[O-])cc1
inactive: HCT-15 colon 103% | HT29 colon 104% | SNB-75 CNS 105% | SNB-19 CNS 101% | U251 CNS 99% | PC-3 prostate 86.7% | SK-MEL-5 melanoma 97.3% | UACC-62 melanoma 92.7% | LOX IMVI melanoma 98.4% | SK-MEL-28 melanoma 122% | SK-MEL-2 melanoma 104% | EKVX NSCLC 98% | SN12C renal 104% | UO-31 renal 97.5% | TK-10 renal 124% | ACHN renal 97.5% | CAKI-1 renal 88.1% | A498 renal 124% | MOLT-4 leukemia 52.6%
